ChEMBL document CHEMBL4513216, “Probing the Open Global Health Chemical Diversity Library for Multistage-Active Starting Points for Next-Generation Antimalarials” (ACS Infect Dis, 2020)
The whole screen tested about 69,000 compounds, of which about 8,600 (12%) showed an effect of 50% or more. The sample as a whole holds a higher share of strong results than the screen did.

System: Plasmodium berghei
Experiment: Screen against P. berghei liver stage (PbLuc), transformed with Luciferase, at 10uM
Format: functional, HepG2
Conditions: tested at 10 uM

SMILES	INHIBITION
CCN(CC(=O)NC)C(=O)c1sc(Cc2ccccc2)nc1C	-16%
Cc1cnn(C2CCN(Cc3ccccc3)C2)c1N (stereo unspecified)	56.1%
N[C@@H]1CCN(Cc2cccc(N3CCOCC3)c2)C[C@H]1O	58.6%
CN(C)c1cnn(Cc2nc3ccccc3n2C)c(=O)c1	29.4%
CN1CCc2[nH]nc(C(=O)N3CCC4(CN(C)C(=O)O4)C3)c2C1 (stereo unspecified)	48.9%
Cn1cccc1C(=O)N1CCC2(CC1)CCN2S(C)(=O)=O	20.1%
O=C(NCCNc1ccccn1)Nc1cc(C(F)(F)F)c[nH]c1=O	7.4%
Cc1cc(CN2CCN(CC(O)c3cccc(F)c3)CC2)no1 (stereo unspecified)	-17.6%
CCC(C)NC(=O)CCNC(=O)Nc1ccc(-n2cncn2)c(F)c1 (stereo unspecified)	22.69%
c1cncc(-c2noc(CN3CCCC(Cn4cncn4)C3)n2)c1 (stereo unspecified)	-52.5%
CCOc1ccc2[nH]c(=O)c(CN(C)CCc3cn[nH]c3)cc2c1	54.4%
Cc1nn(C)c(C)c1C(=O)N1CCN(C(=O)CC2CCCCC2)CC1	39.4%
COc1ccc(OC)c(CN2CCN(Cc3cscn3)CC2)c1	1.06%
CN(C)S(=O)(=O)CCCN1CCCC1c1noc(C2CC2)n1 (stereo unspecified)	-15.5%
CCOCCCNC(=O)Nc1ccc(F)c(C(N)=O)c1	7.67%
COCC1CN(Cc2csc(C)n2)Cc2nccn2C1 (stereo unspecified)	4.61%
CCc1nc(C)ncc1C(=O)N1CCN(CC)c2ccccc21	47.7%
CC(C)c1nc(-c2ccc(=O)[nH]n2)n(-c2ccc3c(c2)OCO3)n1	25.5%
CCN(CC)Cc1ccc(C(=O)N2CCCC2c2cnn(C)c2)o1 (stereo unspecified)	57%
CCn1nc(C)cc1NC(=O)CCn1nc(C)c(Br)c1C	31.7%
O=C(O)C1(Oc2cccc(F)c2)CCN(C2CCOCC2)CC1	-15.2%
Cc1cc(Cl)cc(C)c1CNC1CCN(CC(=O)N(C)C)CC1	56.1%

SMILES	INHIBITION
COCCN1CCC2(CC1)CC(NC(=O)C1CC1)c1ccccc1O2 (stereo unspecified)	16.1%
Cc1nccn1-c1ccc(C(C)NCc2cccn2C)cc1 (stereo unspecified)	53.4%
O=C1[C@@H]2CN(c3ncnc4[nH]ccc34)C[C@]2(C(=O)O)CN1CC1CC1	36.6%
CCOC(=O)Cn1c(=O)nc(N)c2c(-c3ccc(OC)cc3)csc21	18.3%
CN(C)C(=O)c1cncnc1-c1ccc(CNC(=O)C2CCCO2)cc1 (stereo unspecified)	4.615%
CCC(C)NC(=O)CCn1ccc(C)n1 (stereo unspecified)	-5.77%
COc1ccc(-n2nnc(C(=O)O)c2-c2ccccn2)cc1	32.2%
CCSc1cc(C(=O)NCCNC(=O)N(C)C)ccn1	-22.8%
COc1ccc(C(=O)Nc2c(C(=O)N(C)C)nn(C)c2C)cc1	61.5%
CC(C)NC(=O)CN1CCCNCC1	3.77%
COc1ccc(C2CCCN2c2ccnc(C)c2Cl)c(OC)c1 (stereo unspecified)	82.2%
O=C1NC(C(=O)NCc2cccnc2Oc2ccc(F)cc2F)CO1 (stereo unspecified)	9.52%
CCOCCn1nc(C)cc1C(=O)N1CCC2(CC1)[C@H](O)C[C@@H]2OCC	9.63%
CCc1nnc2n1CCN(C(=O)c1cn(-c3ccccc3)nn1)C2	-1.15%
Cc1ccc([C@@H]2CN(C(=O)c3ccccc3C)C[C@H]2N(C)C)cc1	39.5%
Cc1nn(Cn2ccc(C(=O)N3CCCCCC3)n2)c(C)c1Cl	26.9%
CCNc1nc(C)c(C(=O)N(C)Cc2nc(CC)no2)s1	20.9%
Cn1ccc(-c2cc(C(=O)N3CCCCC3)c3ccccn23)n1	49.4%
Cc1ccc(NC2CCN(C(=O)CCc3cscn3)CC2)nn1	7.12%
CCc1cc(NC(=O)C2CCCN(C(=O)NCC(C)C)C2)[nH]n1 (stereo unspecified)	19.3%
CC(=O)N1CCN(C(=O)C2CCN(c3cccnn3)C2)CC1 (stereo unspecified)	-8.12%
CCO[C@H]1C[C@@H](O)C12CCN(C1CCN(c3ccccc3)CC1)CC2	25.8%

SMILES	INHIBITION
CO[C@H]1CN(Cc2cccc(C#N)c2)[C@@H]2COC[C@H]12	34.1%
O=C(Nc1ccc(F)cc1)C1CSCN1 (stereo unspecified)	3.38%
Cc1cnn(CC2CCCN2C(=O)CCc2c(C)noc2Cl)c1 (stereo unspecified)	0%
Cc1nc(CNC(=O)c2cc(Cn3ccnc3C(C)C)[nH]n2)sc1C	37.9%
CC(=O)N1CC(Cc2nccc3ccn(C)c23)C1	47.2%
Cc1cnccc1CN1CC[C@@](C)(O)[C@H](Oc2cccc(F)c2)C1	56%
CC(=O)OC1CN(c2nc3c(C)cccc3s2)C1	-45.6%
O=C(c1cccc(F)c1F)N1CCn2c(nnc2C(F)(F)F)C1	34.6%
OC1(CN2CCN(c3cccc(C(F)(F)F)c3)CC2)CNCCOC1 (stereo unspecified)	41.5%
CCc1[nH]c2ccc(CNC(=O)c3cnc(N)nc3C)cc2c1C	36.5%
CC(=O)c1cccc(OC(C)C(=O)Nc2cnn(CCN(C)C)c2)c1 (stereo unspecified)	34.2%
COc1ccc(CN2CCN(Cc3nccn3C)C(C)C2)cc1F (stereo unspecified)	-85.6%
CN(C)C(=O)CN1CCOCC2(C1)CN(c1ncccn1)CCO2 (stereo unspecified)	11.6%
CCC[C@@H]1CN(Cc2ccccc2SC)C[C@H]1NC(C)=O	-7.53%
CCN(c1ccc(C(=O)N2CCC(C)CC2)cc1)S(=O)(=O)CC	22.9%
CC(=O)Nc1ccc2c(c1)C1(CCOCC1)C(=O)N2c1ccsc1	58.7%
Cc1ccccc1CC1(CO)CCCN(c2ncnc3sccc23)C1 (stereo unspecified)	87.9%
Cc1cc(NC(=O)c2ccc(CN3CC[C@H](O)C3)cc2)ccc1F	90.3%
Cc1ncc(C(=O)NCCNc2ccncc2)s1	-21.3%
Cc1cc(S(C)(=O)=O)c(C)c(S(=O)(=O)N2CCCCCC2)c1	36.4%
CCS(=O)(=O)N1CCN(C(=O)c2cnc3[nH]nc(C)c3c2)CC1	-35.2%
Cc1occc1C(=O)N1C[C@@H]2OCCN(c3ncccn3)[C@@H]2C1	11.5%

SMILES	INHIBITION
CCCc1cc(CN(C)C2CC(C)(C)NC(C)(C)C2)n[nH]1	11.6%
CCOCCCn1c(NC(=O)c2cnc(C)s2)nc2ccccc21	57%
CN(CCSc1nncn1C(C)(C)C)c1ccccc1	-9.8%
CCCc1nc(Cn2c(=O)n(C)c3ccccc32)no1	29.4%
Cc1noc(C)c1CCC(=O)N1CCn2cccc2C1C (stereo unspecified)	-19.7%
O=S(=O)(c1cccs1)N1Cc2nc(CN3CCCCC3)oc2C1	19.5%
CC(=Cc1ccccc1)CNCc1cccc(C(N)=O)c1	4.3%
CC(=O)N[C@@H]1CN(S(=O)(=O)c2ccc(Cl)cc2)C[C@H]1O	-0.232%
O=C(NC1CCCC1)c1ccc(COCC(F)(F)F)o1	31.6%
CN(C)CCOCc1cncc2c1CCN(C(=O)c1cscn1)C2	49.4%
O=C1O[C@@H]2CN(c3ccncc3)C[C@@H]2N1CCCc1ccc(F)cc1	75.2%
O=C(CN1CCN(c2ccc3nncn3n2)CC1)NC1CCCCC1	-4.16%
Cc1nc(C(=O)N2CCOC(c3nc(C(C)C)n[nH]3)C2)c[nH]1 (stereo unspecified)	-16%
Cc1nc(CN2CCN(C(=O)c3sccc3C3CC3)CC2)oc1C	1.75%
CC1COCCN1C(=O)c1ccc(=O)n(CCOc2ccccc2)n1 (stereo unspecified)	4.41%
CCC(CC#N)n1ccc(C(F)(F)F)n1 (stereo unspecified)	21.9%
CC(C)(C)OC(=O)N[C@@H]1C[C@@H](O)CN(C(=O)c2cccc(F)c2)C[C@H]1O	4.41%
Fc1cnc(N2CCO[C@H]3CN(CC4CCCCC4)C[C@H]32)nc1	30.3%
Cc1cc2c(cc1NC(=O)NCC(C)C)OCO2	28.5%
Cc1cnc(NCCCN2CCc3ccccc32)nc1	-15.4%
COc1cc([C@@H]2N[C@H](c3nccs3)Cc3ccsc32)cc(OC)c1OC	47.2%
COc1c(C)cnc(CN2CCCC2Cn2nc(C)nc2C)c1C (stereo unspecified)	27.6%

SMILES	INHIBITION
CNC(=O)NCC1CCC2(CCN(C(=O)c3ccccn3)CC2)CO1 (stereo unspecified)	35.8%
Cc1cc(CN2CCN(CC(O)c3ccccc3)CC2)no1 (stereo unspecified)	36.4%
COc1ccc(C[C@H]2CN(Cc3ccoc3)CC[C@@H]2OC)cc1	58.3%
CCn1nc(C)cc1C(=O)N1C[C@H]2CCC[C@@]2(COc2ccccn2)C1	-36.9%
Cc1ccc(CNC(=O)CN2CCOC(Cn3cccn3)C2)s1 (stereo unspecified)	-45.4%
NC(=O)c1cncc(N2CCN(Cc3ccc(F)cc3Cl)CC2)n1	69.3%
Cc1n[nH]c(C)c1NC(=O)CN1CCCC1Cn1cncn1 (stereo unspecified)	30%
CNC(=O)NC(=O)C(NCc1cccs1)c1ccccc1 (stereo unspecified)	64.7%
O=C(c1cc(C2CCCCN2C(=O)C2CCC2)n[nH]1)N1CCOCC1 (stereo unspecified)	-22.6%
Cc1cc(C[C@@H]2CCC[C@H]2NCc2cccc(F)c2F)on1	15.9%
COc1ccc(CN2C[C@@H]3CN(Cc4ccoc4)C[C@@H]3C2=O)cc1	-4.82%
O=C(NCc1ccccc1)c1nn(C2CCS(=O)(=O)C2)c2c1CCCC2 (stereo unspecified)	20.1%
O=C(CCc1nccs1)N1CCN(c2ncccn2)CC1	26.1%
Cn1cc(C(=O)N2CCCC2c2noc(C3CC3)n2)c2ccccc21 (stereo unspecified)	19.2%
CC(c1ccco1)N(C(=O)c1cc2c([nH]c1=O)CCCC2=O)C1CC1 (stereo unspecified)	-65.3%
CC(=O)N[C@@H]1Cc2ccccc2[C@H]1Nc1ccncn1	67.5%
COc1ccc(C2c3c(n[nH]c3C)N=C3COC(=O)C32)cc1OC (stereo unspecified)	-2.37%
COc1ccccc1OC1CN(C(=O)Cc2c(C)nc3ccccn23)C1	-7.2%
